Screens (PubChem)
Only some compounds are listed: those with a hit (about 2.9% of all), similar ones and a draw of the others.
MEKK2 mut-MEK5 = signal of MEK5 binding to mutant human MEKK2 PB1 domain. bead flow cytometry, Alexa488-MEK5 binding to MEKK2 mutant. AID 1530. percent response, % at 10 µM. 0.35% of 290,000 active; in the data active = percent response above about 24%, passing the limit was not always enough
MEKK2wt PB1 HTS = raises or lowers MEK5 binding to wildtype human MEKK2 PB1 domain; Q9Y2U5; bead flow cytometry, Alexa488-MEK5 binding to MEKK2 WT; actives lie on both sides; 1.1% of 290,000 active; AID 1531; binding response (% of control), % at 10 µM; in the data active = binding response below about 67% or above about 130%
CRFBP-R2 block = CRF-BP/CRF-R2 complex antagonism; HEK293 CRF-R2/CRF-BP, CRF-induced calcium fluorescence; inhibition, % at 11.8 µM; 0.59% of 350,000 active;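 active = inhibition of the ligand-induced calcium signal above about 50% at the single tested concentration, limit read from the data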
MEKK3 PB1 HTS = MEKK3-MEK5 PB1 interaction, increase or decrease | bead-based flow cytometry, Alexa488-MEK5 binding to MEKK3; actives lie on both sides; 0 = blocked by unlabeled MEK5, 100 = vehicle | binding response (% of control), % at 10 µM | 1.4% of 290,000 active;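 active = binding response more than 3 SD above or below the average of its plate-row segment, actives on both sides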;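 also: Alexa488 bead fluorescence after subtracting the streptavidin-only scavenger bead signal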
Target sequence (Q99759 whole entry, looked up): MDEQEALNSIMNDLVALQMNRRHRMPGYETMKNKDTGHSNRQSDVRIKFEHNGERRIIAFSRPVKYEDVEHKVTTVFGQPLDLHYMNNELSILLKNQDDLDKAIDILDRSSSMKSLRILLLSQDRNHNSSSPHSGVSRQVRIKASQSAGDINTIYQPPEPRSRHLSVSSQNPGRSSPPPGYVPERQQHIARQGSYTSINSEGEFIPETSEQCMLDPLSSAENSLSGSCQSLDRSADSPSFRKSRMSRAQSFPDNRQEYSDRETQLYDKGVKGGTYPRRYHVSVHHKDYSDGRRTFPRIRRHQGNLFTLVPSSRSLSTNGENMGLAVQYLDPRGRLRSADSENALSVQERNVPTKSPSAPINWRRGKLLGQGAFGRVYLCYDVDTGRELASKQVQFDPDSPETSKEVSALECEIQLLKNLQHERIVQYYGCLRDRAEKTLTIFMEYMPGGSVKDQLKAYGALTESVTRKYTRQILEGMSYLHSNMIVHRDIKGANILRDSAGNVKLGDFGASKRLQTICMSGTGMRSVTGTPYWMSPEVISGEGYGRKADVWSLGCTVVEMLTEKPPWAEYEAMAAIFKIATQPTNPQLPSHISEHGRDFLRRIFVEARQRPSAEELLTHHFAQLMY
CRFR2-BP ag = CRF-BP/CRF-R2 complex agonism; HEK293 CRF-R2/CRF-BP, calcium dye fluorescence (FLIPR); percent of saturating CRF peptide response; activation, % at 13.2 µM; 0.46% of 350,000 active; AID 588473;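 active = activation of at least 50%, plus an integration ratio under a set limit after plate pattern correction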
ABCB6 inh 2 = blocks the human ABCB6 transporter | 0.19% of 360,000 active | Q9NP58 | K562-ABCB6 porphyrin accumulation, flow cytometry, 1 h; stronger effect = lower value | fluorescence ratio to DMSO, % at 10 µM;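 active = fluorescence ratio to DMSO below 75%, the collection mean minus 3 SD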;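 also: signal is porphyrin accumulated inside mitochondria; lower ratio means ABCB6 inhibition with less porphyrin fluorescence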
MEKK2wt confirm = raises or lowers MEK5 binding to wildtype human MEKK2, retest; shares compounds with MEKK3 PB1 HTS; 2.4% of 5,900 active; binding response (% of control), % at 10 µM; AID 1892; bead flow cytometry, Alexa488-MEK5 binding to MEKK2 WT; actives lie on both sides; in the data active = binding response below about 16% or above about 210%; inactive = in between
MEKK2mut-MEK5 = signal of MEK5 binding to mutant human MEKK2, retest | bead flow cytometry, Alexa488-MEK5 binding to MEKK2 mutant | shares compounds with MEKK3 PB1 HTS | AID 1893 | percent response, % at 10 µM | 2% of 5,900 active; in the data active = percent response mostly above about 71%, no sharp cut-off; inactive = mostly below about 38%;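 also: higher means compound restores mutant binding toward wildtype level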
MEKK3-MEK5 inh = confirmation of inhibitors of MEK5 binding to human MEKK3; shares compounds with MEKK3 PB1 HTS; AID 1894; binding response (% of control), % at 10 µM; bead flow cytometry, Alexa488-MEK5 binding to MEKK3; stronger effect = lower value; 1.8% of 5,900 active;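 active = binding response below 72% of control, or above a set upper limit, though filed actives all read lower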
Of the large screens only hits and unclear results are named; the others gave an inactive call (follow-up assays come after a bar, where shown); [ ] = another dose, or the depositor's remark.

Cc1cccc(-n2[nH]c(C)c(C=Nc3ccc4[nH]c(=O)[nH]c4c3)c2=O)c1	MEKK3 PB1 HTS 129 | MEKK2wt confirm inactive | MEKK2mut-MEK5 inactive | MEKK3-MEK5 inh inactive
COc1ccc(-c2nnc3ccc(SCC(=O)Nc4nccs4)nn23)cc1OC	MEKK3 PB1 HTS 128 | MEKK2wt confirm inactive | MEKK2mut-MEK5 inactive | MEKK3-MEK5 inh inactive
S=c1nc(SCc2ccccc2)[nH]c2ccccc12	MEKK3 PB1 HTS 49.0[inhibitor] | MEKK2wt confirm inactive | MEKK2mut-MEK5 inactive | MEKK3-MEK5 inh inactive
Cn1nnnc1SCC(=O)N(C1CCCCC1)C1CCS(=O)(=O)C1 (stereo not drawn)	none
COC(=O)CCc1c(COC(C)=O)[nH]c(C(=O)OCc2ccccc2)c1C	none
COc1ccc(CCNC(=O)C(=O)NCc2ccccn2)cc1	MEKK3 PB1 HTS 135.0 | MEKK2wt confirm inactive | MEKK2mut-MEK5 inactive | MEKK3-MEK5 inh inactive
COc1cccc(NC(=O)CC2C(=O)NC3CCCCC3N2C(=O)c2ccccc2)c1 (stereo not drawn)	none
Cc1cc(NC(=O)CON=C(N)CC(=O)Nc2ccccc2Cl)ccc1Br	none (no result: MEKK2 mut-MEK5, MEKK2wt PB1 HTS, MEKK3 PB1 HTS)
CC(C)C[C@H]1CN=C(Nc2ccccc2)N1CCCC1CCCC1	none
Cc1noc(C)c1COc1ccc(C(=O)NCC(c2c(F)cccc2Cl)N(C)C)cc1 (stereo not drawn)	none (no result: MEKK2 mut-MEK5, MEKK2wt PB1 HTS, MEKK3 PB1 HTS)
COc1ccc(C(=O)CCN2CCc3cc(OC)c(OC)cc3C2)cc1	MEKK2wt PB1 HTS 1.0[inhibitor], MEKK3 PB1 HTS 1.0[inhibitor] | MEKK2wt confirm inactive | MEKK2mut-MEK5 inactive | MEKK3-MEK5 inh inactive
O=C(Nc1ccc2c(c1)C(=O)OC2)c1ccc(F)cc1F	none
Cc1ccccc1OCCn1cc(/C=C(\C#N)C(=O)NCc2ccco2)c2ccccc21	MEKK3 PB1 HTS 75[inhibitor] | MEKK2wt confirm inactive | MEKK2mut-MEK5 inactive | MEKK3-MEK5 inh inactive
COC(=O)CC1Oc2ccc(C)cc2NC1=O (stereo not drawn)	MEKK2wt PB1 HTS 19[inhibitor], MEKK3 PB1 HTS 16[inhibitor] | MEKK2wt confirm inactive | MEKK2mut-MEK5 inactive | MEKK3-MEK5 inh inactive
O=C(c1ccc(F)cc1)N1CCN(S(=O)(=O)c2ccc(Br)cc2)CC1	none
COc1ccc(Nc2nc(N)nc(CN3CCc4ccccc4C3)n2)cc1	none
CCCCc1nc2sc3c(SCCN(C)C)ncnc3c2c2c1CCC2	MEKK2wt PB1 HTS 152 | MEKK2wt confirm inactive | MEKK2mut-MEK5 inactive | MEKK3-MEK5 inh inactive
Cc1ccc(NC(=S)NC(=O)C2CCCCC2)c(Br)c1	none (no result: MEKK2 mut-MEK5, MEKK2wt PB1 HTS, MEKK3 PB1 HTS)
COCC(=O)N1CCC(Oc2ccc(C(=O)NCCc3ccncc3)cc2)CC1	MEKK2 mut-MEK5 active, MEKK2wt PB1 HTS 610.0, MEKK3 PB1 HTS 128.0 | MEKK2wt confirm inactive | MEKK2mut-MEK5 inactive | MEKK3-MEK5 inh inactive
COc1ccc(CN2CCN(C(=O)C3CCN(S(=O)(=O)c4cccs4)CC3)CC2)c(OC)c1OC	MEKK2wt PB1 HTS 1.0[inhibitor], MEKK3 PB1 HTS 1.0[inhibitor] | MEKK2wt confirm inactive | MEKK2mut-MEK5 inactive | MEKK3-MEK5 inh inactive
CCCCCc1cc(=O)oc2c(C(CCN3CCCC(C)C3)c3ccc(OC)cc3)c(OC)cc(OC)c12 (stereo not drawn)	MEKK2 mut-MEK5 58, MEKK2wt PB1 HTS 153 | MEKK2wt confirm inactive | MEKK2mut-MEK5 107 | MEKK3-MEK5 inh inactive
CC(C)CN(C(=O)CN(C)CC(=O)Nc1ccc(Cl)c(C(F)(F)F)c1)c1c(N)n(CC(C)C)c(=O)[nH]c1=O	none (no result: MEKK2 mut-MEK5, MEKK2wt PB1 HTS, MEKK3 PB1 HTS)
Cc1noc(NS(=O)(=O)c2ccc(NC(=O)c3cc4ccccc4o3)cc2)c1C	none (no result: MEKK2 mut-MEK5, MEKK2wt PB1 HTS, MEKK3 PB1 HTS)
O=C(CCSCc1ccc(Cl)cc1)NCCc1ccccc1	MEKK3 PB1 HTS 142 | MEKK2wt confirm inactive | MEKK2mut-MEK5 inactive | MEKK3-MEK5 inh inactive
CCOc1ccc(Nc2nc(NCC3CCCO3)c3ccccc3n2)cc1 (stereo not drawn)	MEKK2wt PB1 HTS 166 | MEKK2wt confirm inactive | MEKK2mut-MEK5 inactive | MEKK3-MEK5 inh inactive
O=C(O)/C=C/c1ccc(S(=O)(=O)Nc2ccc(OCc3ccccc3)cc2)cc1	MEKK3 PB1 HTS 73[inhibitor] | MEKK2wt confirm inactive | MEKK2mut-MEK5 inactive | MEKK3-MEK5 inh inactive
CCCC/C=C1/CCC(CN(C)C)C1=O (stereo not drawn)	none (no result: MEKK2 mut-MEK5, MEKK2wt PB1 HTS, MEKK3 PB1 HTS)
COc1ccc(C(CCN2CCOCC2)c2c(OC)cc(OC)c3c(C)cc(=O)oc23)cc1 (stereo not drawn)	MEKK2wt PB1 HTS 151 | MEKK2wt confirm inactive | MEKK2mut-MEK5 inactive | MEKK3-MEK5 inh inactive
CCCN1C(=O)/C(=C/c2ccc(OCC(=O)OCC)cc2)NC1=S	none
CCN(CC)c1ccc(C=Nc2ccccc2C)c(O)c1	MEKK3 PB1 HTS 140.0 | MEKK2wt confirm inactive | MEKK2mut-MEK5 inactive | MEKK3-MEK5 inh inactive
Cc1ccc(O)c(-c2cc(C(=O)Nc3ccc(S(=O)(=O)N4CC(C)OC(C)C4)cc3)[nH]n2)c1 (stereo not drawn)	MEKK3 PB1 HTS 123.0 | MEKK2wt confirm inactive | MEKK2mut-MEK5 inactive | MEKK3-MEK5 inh inactive
Cc1cc(NC(=O)c2ccc(Cl)cc2)n(CCC#N)n1	none
O=C(O)C1C(c2ccccc2)C(C(=O)OCc2ccco2)C1c1ccccc1 (stereo not drawn)	none
O=C(NCCCN1CCCC1=O)c1cc2nc(-c3ccco3)cc(C(F)(F)F)n2n1	none
CCCNC(=O)CN1C(=O)NC(c2ccccc2)(c2ccccc2)C1=O	none
Cc1ccc(-c2nc3sc4c(c3c(=O)n2N)CCCC4)cc1	MEKK3 PB1 HTS 56[inhibitor] | MEKK2wt confirm inactive | MEKK2mut-MEK5 inactive | MEKK3-MEK5 inh inactive
Cn1c(CC(=O)Nc2ccc(F)cc2)c(Sc2ccccc2)c2ccccc21	MEKK2 mut-MEK5 54 | MEKK2wt confirm inactive | MEKK2mut-MEK5 inactive | MEKK3-MEK5 inh inactive
COc1ccc2nc(SCC(N)=O)cc(C)c2c1	none
CCCCCCC(C)OC(=O)Nc1cccc2ccccc12 (stereo not drawn)	MEKK3 PB1 HTS 70[inhibitor] | MEKK2wt confirm inactive | MEKK2mut-MEK5 inactive | MEKK3-MEK5 inh inactive
Cc1cccc(N2C(=O)C(O)=C(C(=O)c3cccs3)C2c2ccc(F)cc2)n1 (stereo not drawn)	none
CN1CCN(CCCN2c3ccccc3Sc3ccc(C(F)(F)F)cc32)CC1	MEKK2wt PB1 HTS 168 | MEKK2wt confirm inactive | MEKK2mut-MEK5 inactive | MEKK3-MEK5 inh inactive
NC(=O)C1CCN(CC(O)COCc2ccccc2Cl)CC1 (stereo not drawn)	none
